From PubChem BioAssay AID1159580 (chemical genetic matrix, 2015)
The whole screen tested about 5,500 compounds, of which about 2,000 (36%) were called active. Roughly 18% stayed inconclusive and do not appear here. Cut-off read from the data, not from the text of the source: active = normalized growth mostly below about 0.91 (no sharp cut-off); inconclusive = no clear call, values can overlap the other calls; inactive = mostly above about 0.92. This is one part of the list.

Assay: chemical genetic growth profiling, strain panel (AID 1159580);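 note: tested at 20 µM; growth read once vehicle control cultures reached saturation at 30 °C; 1 = growth at the plate median or of vehicle wells; lower values mean less growth of the strain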
Settings: growth OD

Measured: normalized growth

CCOP(=S)(OCC)SCSCC
inactive: S. cerevisiae deletion strains, locus YAL013W, strain DEP1, hits give low values 1 | S. cerevisiae deletion strains, locus YBR021W, strain FUR4, hits give low values 0.979 | S. cerevisiae deletion strains, locus YBR229C, strain ROT2, hits give low values 1 | S. cerevisiae deletion strains, locus YCL029C, strain bik1, hits give low values 1 | S. cerevisiae deletion strains, locus YDL035C, strain GPR1, hits give low values 0.986 | S. cerevisiae deletion strains, locus YDL074C, strain BRE1, hits give low values 0.963 | S. cerevisiae deletion strains, locus YDL101C, strain DUN1, hits give low values 1 | S. cerevisiae deletion strains, locus YDL134C, strain PPH21, hits give low values 0.998 | S. cerevisiae deletion strains, locus YDL185W, strain tfp1, hits give low values 1.01 | S. cerevisiae deletion strains, locus YDL192W, strain arf1, hits give low values 1 | S. cerevisiae deletion strains, locus YDR101C, strain arx1, hits give low values 0.993 | S. cerevisiae deletion strains, locus YDR150W, strain NUM1, hits give low values 0.994 | S. cerevisiae deletion strains, locus YDR162C, strain NBP2, hits give low values 0.969 | S. cerevisiae deletion strains, locus YDR318W, strain mcm21, hits give low values 1.01 | S. cerevisiae deletion strains, locus YDR388W, hits give low values 1 | S. cerevisiae deletion strains, locus YDR502C, strain sam2, hits give low values 1 | S. cerevisiae deletion strains, locus YEL061C, strain CIN8, hits give low values 1.01 | S. cerevisiae deletion strains, locus YER110C, hits give low values 1 | S. cerevisiae deletion strains, locus YER155C, strain BEM2, hits give low values 1 | S. cerevisiae deletion strains, locus YER167W, strain BCK2, hits give low values 1 | S. cerevisiae deletion strains, locus YGL078C, strain dbp3, hits give low values 1 | S. cerevisiae deletion strains, locus YGL086W, strain mad1, hits give low values 0.998 | S. cerevisiae deletion strains, locus YGL248W, strain PDE1, hits give low values 1 | S. cerevisiae deletion strains, locus YGR078C, strain PAC10, hits give low values 0.99 | S. cerevisiae deletion strains, locus YGR135W, strain pre9, hits give low values 1.01 | S. cerevisiae deletion strains, locus YGR229C, strain SMI1, hits give low values 0.998 | S. cerevisiae deletion strains, locus YGR252W, strain gcn5, hits give low values 0.993 | S. cerevisiae deletion strains, locus YHR030C, strain SLT2, hits give low values 1 | S. cerevisiae deletion strains, locus YHR079C, strain IRE1 (second series), hits give low values 1.01 | S. cerevisiae deletion strains, locus YHR094C, strain hxt1, hits give low values 0.997 | S. cerevisiae deletion strains, locus YHR129C, strain ARP1, hits give low values 1.01 | S. cerevisiae deletion strains, locus YHR200W, strain rpn10, hits give low values 1.01 | S. cerevisiae deletion strains, locus YIL066C, strain RNR3, hits give low values 1.01 | S. cerevisiae deletion strains, locus YIL073C, strain SPO22, hits give low values 1.06 | S. cerevisiae deletion strains, locus YIL125W, strain kgd1, hits give low values 1 | S. cerevisiae deletion strains, locus YIR030C, strain dcg1, hits give low values 1.01 | S. cerevisiae deletion strains, locus YJL095W, strain BCK1, hits give low values 0.993 | S. cerevisiae deletion strains, locus YJL134W, strain LCB3, hits give low values 1 | S. cerevisiae deletion strains, locus YJL168C, strain set2, hits give low values 1.01 | S. cerevisiae deletion strains, locus YJL187C, strain SWE1 (second series), hits give low values 1.01 | S. cerevisiae deletion strains, locus YJR043C, strain POL32, hits give low values 1.01 | S. cerevisiae deletion strains, locus YJR075W, strain HOC1, hits give low values 1 | S. cerevisiae deletion strains, locus YKL009W, strain mrt4, hits give low values 1.01 | S. cerevisiae deletion strains, locus YKL068W, hits give low values 1.01 | S. cerevisiae deletion strains, locus YKL085W, strain MDH1 (second series), hits give low values 1 | S. cerevisiae deletion strains, locus YKL085W, strain MDH1, hits give low values 1 | S. cerevisiae deletion strains, locus YKL190W, strain CNB1, hits give low values 1.01 | S. cerevisiae deletion strains, locus YKR001C, strain vps1, hits give low values 0.998 | S. cerevisiae deletion strains, locus YLR039C, strain RIC1, hits give low values 1.01 | S. cerevisiae deletion strains, locus YLR058C, strain SHM2, hits give low values 1.01 | S. cerevisiae deletion strains, locus YLR102C, strain apc9, hits give low values 1.02 | S. cerevisiae deletion strains, locus YLR262C, strain YPT6, hits give low values 0.953 | S. cerevisiae deletion strains, locus YLR268W, strain sec22, hits give low values 0.991 | S. cerevisiae deletion strains, locus YLR330W, strain CHS5, hits give low values 0.999 | S. cerevisiae deletion strains, locus YLR342W, strain FKS1 (second series), hits give low values 1.03 | S. cerevisiae deletion strains, locus YLR371W, strain rom2, hits give low values 1.02 | S. cerevisiae deletion strains, locus YLR418C, strain cdc73, hits give low values 0.943 | S. cerevisiae deletion strains, locus YML016C, strain PPZ1, hits give low values 1 | S. cerevisiae deletion strains, locus YML032C, strain rad52, hits give low values 1 | S. cerevisiae deletion strains, locus YML124C, strain tub3, hits give low values 1.01 | S. cerevisiae deletion strains, locus YMR078C, strain ctf18, hits give low values 1 | S. cerevisiae deletion strains, locus YMR223W, strain ubp8, hits give low values 1.01 | S. cerevisiae deletion strains, locus YMR263W, strain SAP30, hits give low values 0.952 | S. cerevisiae deletion strains, locus YMR307W, strain GAS1, hits give low values 1.02 | S. cerevisiae deletion strains, locus YNL067W, strain RPL9B, hits give low values 0.988 | S. cerevisiae deletion strains, locus YNL128W, strain TEP1, hits give low values 1 | S. cerevisiae deletion strains, locus YNL153C, strain GIM3, hits give low values 1 | S. cerevisiae deletion strains, locus YNL233W, strain BNI4, hits give low values 1 | S. cerevisiae deletion strains, locus YNL250W, strain rad50, hits give low values 1.01 | S. cerevisiae deletion strains, locus YNL271C, strain bni1, hits give low values 1 | S. cerevisiae deletion strains, locus YNL298W, strain CLA4, hits give low values 1.02 | S. cerevisiae deletion strains, locus YNL307C, strain MCK1, hits give low values 1 | S. cerevisiae deletion strains, locus YNL322C, strain KRE1, hits give low values 1.01 | S. cerevisiae deletion strains, locus YNR052C, strain pop2, hits give low values 1.01 | S. cerevisiae deletion strains, locus YOL006C, strain TOP1, hits give low values 0.985 | S. cerevisiae deletion strains, locus YOL012C, strain htz1 0.793 | S. cerevisiae deletion strains, locus YOL147C, strain pex11, hits give low values 1 | S. cerevisiae deletion strains, locus YOR061W, strain CKA2, hits give low values 0.994 | S. cerevisiae deletion strains, locus YOR069W, strain VPS5, hits give low values 1 | S. cerevisiae deletion strains, locus YOR136W, strain idh2, hits give low values 1 | S. cerevisiae deletion strains, locus YOR144C, strain elg1, hits give low values 0.996 | S. cerevisiae deletion strains, locus YOR184W, strain ser1, hits give low values 1.01 | S. cerevisiae deletion strains, locus YOR316C, strain cot1, hits give low values 1 | S. cerevisiae deletion strains, locus YPL055C, strain LGE1, hits give low values 0.974 | S. cerevisiae deletion strains, locus YPL241C, strain CIN2, hits give low values 0.998 | S. cerevisiae deletion strains, locus YPR119W, strain clb2, hits give low values 0.997 | S. cerevisiae deletion strains, locus YPR141C, strain kar3, hits give low values 1.01 | S. cerevisiae deletion strains, locus YPR163C, strain tif3, hits give low values 1.01 | S. cerevisiae deletion strains, locus YPR167C, strain met16, hits give low values 1.01 | S. cerevisiae deletion strains, strain wtn01, hits give low values 1.01 | S. cerevisiae strains, strain wild type, hits give low values 1.01
